Bioassay records: PubChem, National Center for Advancing Translational Sciences (NCATS)
Pf growth 96h = Primary qHTS for delayed death inhibitors of the malarial parasite plastid, 96 hour incubation; P. falciparum luciferase reporter growth, 96 h; Potency, µM (titrated, usually from 28.7 µM), for inactives: at the highest dose activity change, negative = inhibition, hits mostly inhibitors; 320,000 tested, 6.9% active
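Two parasite generations (96 h, 37 C, 5% CO2) of compound exposure in infected erythrocytes (0.05% parasitemia, 2% hematocrit). Luciferase-reporter P. falciparum; decreased luminescence indicates inhibited growth, aimed at apicoplast-acting delayed death.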
Pf growth 48h = Primary qHTS for delayed death inhibitors of the malarial parasite plastid, 48 hour incubation; P. falciparum luciferase growth in erythrocytes, 48 h; Potency, µM (series often up to 28.7 µM), without a hit: at the top dose activity change, negative = inhibition, usual class: inhibitors; 310,000 tested, 5.9% active; AID 504832, 2011
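Luciferase-expressing parasites in RBCs, 2% Hct / 0.1% parasitemia final; RPMI 1640 + 0.5% Albumax; 37 C, 5% CO2, one generation; luminescence read-out, lower signal = inhibition.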
HCV inh = qHTS Assay for Inhibitors of Hepatitis C Virus (HCV). Potency, µM (doses to about 41.8 µM), inactives show top-dose activity change, negative = inhibition, actives largely listed as inhibitors. AID 651820, 2012. 340,000 tested, 3.4% active. Huh7.5.1 HCVcc-Cre infection, luciferase reporter, 44 h
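After 44 h co-culture of compound, cells and HCVcc-Cre (~0.5 moi), substrate is added for 15 min at room temperature and luciferase measured over 15 sec. Cells were seeded at 1,000/well and pre-cultured 4 h.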
AMA1-RON2 inh = qHTS for Inhibitors of AMA1-RON; Towards Development of Antimalarial Drug Lead: Primary Screen. Potency, µM (doses to about 58.2 µM), inactives show at the highest dose activity change, negative = inhibition, actives largely listed as inhibitors. 360,000 tested, 0.2% active. AlphaScreen AMA1-biotinylated RON2 peptide binding;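 note: 0% = vehicle wells and -100% = peptide control; nearly all actives have a fitted effect of over 45% in size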
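AMA1 (3D7) with his tag at 25 nM final met compounds first, then biotinylated RON2 peptide at 25 nM; detection used donor plus acceptor beads, 10 µg/mL apiece, read by AlphaScreen after 30 min at room temperature.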
The depositor's hits bear a star; ? = inconclusive; / = not tested or not shown; [ ] = dose if it differs, or a comment. Most compounds without a hit are left out; they make up all but 11% or so of the library. Calls come from the whole dose curve; as a rule, active = well fitted curve in the direction sought with a large enough effect; inconclusive = small, poorly fitted or top-dose-only effect, or another doubt; inactive = no such curve, though single readings can be large; an effect the other way counts as inactive or inconclusive. Unless noted, % is set by controls: 0 for no effect and ±100 for the full control effect; potency is the fitted concentration of half-maximal effect.

SMILES	Pf growth 96h	Pf growth 48h	HCV inh	AMA1-RON2 inh
CCOc1ccc2cc(C#N)c(SCC(=O)N3CCOCC3)nc2c1	-8.7%	66.6%	?	-3.9%
Cc1csc2c(N3CCN(C(=O)Nc4ccc(OC(F)(F)F)cc4)CC3)ncnc12	?	1.47µM*	?	-27.8%
O=[N+]([O-])c1ccc(-c2cnc(NO)nc2)cc1	?	11.7µM*	-1.4%	47.8%[11.6 µM]
FC(F)(F)c1nc(N2CCCC2)ncc1-c1nnnn1-c1ccc(Cl)cc1	-1.9%	/	10µM*	9.9%
COc1ccccc1NC(=O)CSc1nnc(C)n1CCc1ccccc1	10.4µM*	?	4.5%	-6.0%
COc1cc(-c2cc3nc4ccccc4n3c(N)c2C#N)cc(OC)c1OC	?	38.0%	-19.2%	12.3%
O=C(NCCOc1ccccc1Cl)C(=O)NCCOc1ccccc1Cl	2.94µM*	-2.9%[5.75 µM]	-1.9%	-3.4%
O=C(NCc1nnc2c(C(F)(F)F)cc(Cl)cn12)C1CCCC1	16.1%	-6.0%	13.0%	0.0%
O=C1[C@H]2[C@@H]3CCN1CCC[C@@H]2C=C[C@@H]3c1ccc(Br)cc1	/	/	/	-25.5%
N=c1c(C(=O)NCC2CCCO2)cc2c(=O)n3ccccc3nc2n1Cc1ccccc1 (stereo not given)	?	?	7.08µM*	11.2%
CC1CCN(c2ccc(C=O)o2)CC1	0.233µM*	-26.5%	7.5%	-10.5%
COCCNC(=O)c1cc(-c2ccc(-c3ccccc3)cc2)nc2ccccc12	-5.2%	20.9%	10µM*	13.2%
O=C(CSc1nnc(COc2ccc(F)cc2)o1)N1CCCCC1	-25.3%	25.0%	-0.1%	2.2%
O=C(NCc1ccccc1)c1cc(-c2ccncc2)nc2ccccc12	?	?	-10.8%	15.8%
O=[N+]([O-])c1ccc(N2CCCC2)c2ncccc12	?	13.0%	?	-2.0%
O=C(c1ccco1)N1CCN(c2nc(C3CC3)nc3c2nnn3Cc2ccccc2Cl)CC1	-5.8%	6.57µM*	?	-25.2%
CC(C)(C)n1nnnc1C(c1cccs1)N(Cc1cccnc1)Cc1ccco1 (stereo not given)	7.38µM*	10.4µM*	-18.4%	-0.3%
CC(=O)NC(CC(=O)Nc1nc(-c2ccc(N(C)S(C)(=O)=O)cc2)cs1)c1ccccc1 (stereo not given)	?	?	11.2µM*	0.8%
O=C(Nc1ccc(Oc2cccnc2)cc1)C1CCN(Cc2ccccc2F)CC1	5.86µM*	?	?	3.0%
Cc1ccc(CCNC(=O)C2CC(=O)N(C3CCCCC3)C2)cc1 (stereo not given)	1.47µM*	8.1%	7.9%	-3.5%
Cc1ccc(C)c(C(O)c2ncc(-c3cccc(C(F)(F)F)c3)[nH]2)c1 (stereo not given)	/	/	/	-3.6%
C=CCn1cnc2scc(-c3ccc(C)c(C)c3)c2c1=O	-4.0%	4.0%	?	3.0%
O=C(NCc1ccccc1)N1CCC(CO)(Cc2cccc(F)c2)CC1	5.4%	0.8%	7.9%	-5.4%
O=C(C1CCCN(c2ncccn2)C1)N1CCc2ccccc21 (stereo not given)	16.2%	-1.6%	-22.6%	-0.3%
CCOC(=O)c1c(C)[nH]c(C(=O)OCc2ccc(C)cc2)c1C	/	/	?	-20.2%
SMILES	Pf growth 96h	Pf growth 48h	HCV inh	AMA1-RON2 inh
COc1cccc(-c2cc3nc(-c4ccccc4)cc(N4CCCC(O)C4)n3n2)c1 (stereo not given)	7.8%	11.7µM*	3.98µM*	48.7%
CCC(=O)N1CCc2cc(S(=O)(=O)NCCC(=O)NCc3ccccc3Cl)ccc21	8.28µM*	1.6%	-5.6%	44.3%
Cc1ccc(C2=NC(C)(C)N=C2SCC(=O)Nc2ccc(Cl)cc2)cc1	4.15µM*	/	?	-10.4%
O=C(Nc1ccc(Cl)cc1F)C1CCCN(C2=NS(=O)(=O)c3ccccc32)C1 (stereo not given)	?	-25.1%	7.7%	-4.8%
Clc1cccc(-c2nc(NCc3cccnc3)c3ccccc3n2)c1	?	?	2.82µM*	-2.5%
COc1ccc(CNc2nc3ccccc3n2C)c(O)c1	-6.7%	0.0%	-2.1%	0.4%
CCN1CCN(C(=O)C2CCCN(S(=O)(=O)c3cc(Cl)ccc3Cl)C2)CC1 (stereo not given)	-26.5%	?	/	3.5%
CCOC(=O)C1(CCOc2ccccc2)CCN(Cc2cc(OC)c(O)c(OC)c2)CC1	-27.6%	?	-24.0%	-5.4%
Cc1ccc(NC(=O)N2CCCN(Cc3ccc(F)cc3)C2)cc1C	?	13.1µM*	?	-5.8%
CN(C)c1ccc(-n2cccc2/C=C/[N+](=O)[O-])cc1	0.5%	?	10µM*	7.08µM*
CCO[C@@H]1OC(C(=O)NCc2ccccc2)=C[C@H](c2ccc(C(F)(F)F)cc2)[C@H]1CCCO	8.28µM*	4.65µM*	-11.3%	25.1%
O=C(NCCCN1CCOCC1)C(=O)N/N=C/c1ccccc1O	12.0%	?	18.4%	52.1%
Cc1ccc(-c2cc(-c3ccccc3)cc(-c3ccccc3)[n+]2-c2ccc(C(=O)O)cc2)cc1	?	?	-7.0%	14.5%
CCN(Cc1ccccc1)C(c1ccc(Cl)cc1)c1nnnn1C(C)(C)C (stereo not given)	134.0%	?	7.8%	-2.7%
O=C(CN1C(=O)c2cccnc2Oc2ccc(Cl)cc21)NCCCc1ccccc1	77.5%	?	11.2µM*	-7.7%
Cc1ccc(C)[n+](CC(=O)c2ccc(-c3ccccc3)cc2)c1	-5.9%	9.28µM*	-21.5%	-15.8%
CSCCC(NC(=O)c1ccccc1Br)C(=O)NCC(c1ccco1)N1CCCCC1 (stereo not given)	9.28µM*	?	28.2%	-1.2%
C=CCn1c(O)c(C=Nc2c(C)n(C)n(-c3ccccc3)c2=O)c(=O)[nH]c1=O	24.9%	12.4%	18.0%	1.4%
O=C(NC1CCN(S(=O)(=O)c2ccccc2F)CC1)c1cccnc1	0.1%	-7.7%	5.9%	5.1%
Cc1cccc(C(=O)CC(=O)c2cc(Cl)ccc2O)c1	/	/	?	82.5%
O=C(c1ccccc1)N1N=C(c2ccccc2)CC1c1ccccc1 (stereo not given)	2.33µM*	/	12.8%	13.8%
Cc1cccn2c(=O)c3c(nc12)N1CCc2ccccc2C1C1(C3)C(=O)NC(=O)N(C)C1=O (stereo not given)	/	13.1µM*	16.0%	-6.8%
CC(C)CCNc1nc(N)c([N+](=O)[O-])c(NC2CCCCC2)n1	?	-29.9%	6.3%	-0.3%
Cc1cccc[n+]1CC(=O)N1c2ccccc2Sc2ccccc21	-0.5%	3.7µM*	23.8%	12.7%
CC(=O)c1cccc(CN2CCC(C(=O)Nc3ccc(-c4cccc(C)c4)cc3)CC2)c1	-28.9%	4.15µM*	?	-1.3%
COC(=O)c1cc(Cl)c(NC(=O)c2cc3ccccc3o2)cc1OC	?	63.8%	-22.2%	4.8%
